Assay results: PubChem BioAssay (NCI)
Compounds without any hit were thinned out: in the full panel of roughly 83,000, 20% have a hit.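 Cells were grown in 96-well plates and exposed to the test compound at a single concentration for 48 hours; results are reported as percent growth, with values below 10 considered active.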 Values without a mark were called inactive. Active and inactive are the calls of the source.

Tests used:
Test in all cases: NCI-60 one-dose screen, 48 h (100 = growth as untreated, 0 = no growth, -100 = all killed)
Conditions in all cases: 10 µM unless noted
[1] = test system: NCI-H23 lung
[2] = test system: NCI-H226 lung
[3] = test system: NCI-H322M lung
[4] = test system: HOP-62 NSCLC
[5] = test system: NCI-H460 lung
[6] = test system: NCI-H522 lung
[7] = test system: A549/ATCC NSCLC
[8] = test system: 786-0 renal
[9] = test system: COLO 205 colon
[10] = test system: DU-145 prostate
[11] = test system: K-562 leukemia
[12] = test system: MALME-3M melanoma
[13] = test system: MDA-MB-231 breast
[14] = test system: RXF 393 renal
[15] = test system: SF-268 CNS
[16] = test system: SF-295 CNS
[17] = test system: SF-539 CNS
[18] = test system: UACC-257 melanoma
[19] = test system: M14 melanoma

| SMILES | growth [1] | growth [2] | growth [3] | growth [4] | growth [5] | growth [6] | growth [7] | growth [8] | growth [9] | growth [10] | growth [11] | growth [12] | growth [13] [%] | growth [14] | growth [15] [%] | growth [16] | growth [17] | growth [18] | growth [19] |
| --- | --- | --- | --- | --- | --- | --- | --- | --- | --- | --- | --- | --- | --- | --- | --- | --- | --- | --- | --- |
| COc1cccc(/C=N\Nc2ccc([N+](=O)[O-])cn2)c1O | 38% | 81.5% | 32% | 46.4% | 18% | 12.7% | 57% | 64.5% | 134% | 51.6% | 44.1% | 60.9% | 42.4 | 72.8% | 37.1 | 3.86% (active) | 50.6% | 16.2% | 38.8% |
| Cc1c(C(=O)Nc2ccccc2F)sc2c(=O)[nH]cnc12 | 94% | 102% | 94.1% | 96.1% | 51.6% | 66.6% | 88.3% | 98.4% | 97.8% | 112% | 47.4% | 88.3% | 86.2 | 107% | 106 | 85.4% | 109% | 88.7% | 75.1% |
| Cc1ccccc1NC(=O)c1sc2nc3c(cc2c1N)C(=O)CCC3 | 50.6% | 65.8% | 71.4% | 38.2% | 15.3% | 12.5% | 37.6% | 51.6% | 6.12% (active) | 18.3% | 22.1% | 66.5% | 61.6 | -10.4% (active) | 65.4 | 57.2% | 27.6% | 61% | 41.5% |
| COc1cc2ncnc(Nc3ccc(S(=O)(=O)Nc4cc(C)on4)cc3)c2cc1OCCCN1CCN(c2ccc([N+](=O)[O-])cc2)CC1 | 103% | 107% | 103% | 106% | 110% | 94.7% | 106% | 109% | 105% | 112% | 120% | 104% | 97.9 | 115% | 102 | 109% | 102% | 107% | 98.4% |
| CO[C@H](C(=O)[C@@H](O)[C@@H](C)O)[C@@H]1Cc2cc3cc(O[C@H]4C[C@@H](O[C@H]5C[C@@H](O)[C@H](O)C(C)O5)[C@H](O)C(C)O4)c(C)c(O)c3c(O)c2C(=O)[C@H]1O[C@H]1C[C@@H](O[C@H]2C[C@@H](O[C@H]3C[C@](C)(O)C(=O)C(C)O3)[C@@H](O)C(C)O2)[C@H](O)C(C)O1 (some centres undefined) | -7.26% (active) | 1.78% (active) | 7.31% (active) | -2.07% (active) | 4.88% (active) | -31.9% (active) | 4.12% (active) | 4.11% (active) | -52.4% (active) | 9.76% (active) | 9.26% (active) | -26.8% (active) | 10.6 | -54.2% (active) | 16.4 | 6.84% (active) | 0.369% (active) | -27.4% (active) | -27% (active) |
| CC(=O)N1N=C(C2C(=O)N(C)C(=O)N(C)C2=O)CC1c1ccccc1C(=O)O (centres undefined) | 98.3% | 108% | 97.1% | 97.2% | 104% | 83.3% | 98.4% | 98.2% | 108% | 103% | 87.5% | 104% | 104 | 104% | 96.7 | 112% | 104% | 95.7% | 96.7% |
| CC(=O)O[C@H]1CC[C@]2(C)[C@H]3CC=C4[C@@H]5CC(C)(C)CC[C@]5(C(=O)OCC(COC(=O)C(Cl)Cl)(COC(=O)C(Cl)Cl)NC(=O)C(Cl)Cl)CC[C@@]4(C)[C@]3(C)CC[C@H]2C1(C)C | 87.6% | 94.2% | 89.1% | 79% | 49.4% | 41.1% | 31.5% | 63.9% | 47.8% | 62.2% | 38.8% | 83.1% | 82.9 | 74.7% | 56.1 | 80.4% | 86.8% | 42.5% | 67.2% |
| COc1ccccc1-[n+]1cc(-c2ccc(-c3ccccc3)cc2)n2c1CCCCC2 | 2.82% (active) | 21.8% | 20% | 12.6% | 7.28% (active) | -12% (active) | 10.3% | 18.5% | -7.92% (active) | 20.7% | 10.5% | 0.879% (active) | 19.1 | 15.2% | 21.2 | -1.81% (active) | 18.2% | -22.9% (active) | 11.1% |
| COc1cnc2c(c1)C(=O)c1c-2n(CCCN2CCCC2)c(=O)c2cc(Cl)ccc12 | 32.5% | 6.56% (active) | 46.6% | 16.2% | -12.9% (active) | 4.02% (active) | 25.3% | -73.1% (active) | 10.4% | 36% | -72% (active) | 70.3% | 62.4 | 30% | 39.2 | 23% | 4.9% (active) | 63.6% | 37.3% |
| CC(C)[C@@H]1C=C2CC[C@H]3[C@](C)(CN)CCC[C@]3(C)[C@H]2CC1 | 95.4% | 98.7% | -6.11% (active) | 59.8% | -69.7% (active) | 86.7% | 95.5% | 78% | -89.7% (active) | 44.1% | 17.5% | 60.2% | 61.3 | 87.9% | 43.4 | 54.8% | 102% | 104% | 89.3% |
| CCN(CC)Cc1cc(Nc2ccnc3ccc(OC)cc23)ccc1O | 56% | 56.4% | 38.5% | 71.2% | 20.1% | -1.72% (active) | 22.5% | 18.2% | 78.2% | 40.5% | 12.7% | 75% | 58.8 | 48.9% | 53 | 79% | 64.7% | -17.7% (active) | 29.5% |
| c1ccc(CCn2cccc2)nc1 | 106% | 107% | 122% | 98% | 123% | 106% | 109% | 103% | 94.8% | 104% | 98.6% | 114% | 94.9 | 116% | 96.5 | 114% | 106% | 108% | 106% |
| CCC(=O)OCc1ccc(OC)cc1 | 99% | 101% | 110% | 109% | 111% | 106% | 107% | 101% | 113% | 123% | 94.4% | 124% | 101 | 118% | 115 | 101% | 93.5% | 96.6% | 100% |
| CCOC(OCC)c1cnc2nc(NC(C)=O)[nH]c(=O)c2n1 | 102% | 107% | 101% | 120% | 104% | 98.8% | 99.7% | 97.5% | 121% | 107% | 104% | 89.8% | 104 | 110% | 112 | 109% | 108% | 109% | 100% |
| COC(=O)CSc1ccc(Cl)cc1 | 102% | 123% | 102% | 107% | 109% | 92.2% | 98% | 95.3% | 108% | 111% | 89.6% | 95.5% | 116 | 136% | 119 | 107% | 97.3% | 104% | 103% |
| O=C(c1ccccc1)C(CCc1ccccn1)CCc1ccccn1 | 106% | 104% | 117% | 93.1% | 110% | 89.5% | 98.3% | 98.4% | 105% | 101% | 96.2% | 82.4% | 99.5 | 120% | 101 | 110% | 103% | 109% | 93.7% |
